# According to PubChem BioAssay (EPA / NIEHS):
# The source holds several records for some structures; these can differ, active in one and inactive in another. Activity calls are given as the source filed them. How the source made its calls: active means hit-call score of the fitted dose curve at least 0.9, where 1 is the maximum; inactive means score below 0.9.
# Read-out: ATP-citrate lyase (ACLY), ACLY (gene 47)
# Experiment: LTEA_HepaRG_ACLY: Life Technologies and Expression Analysis (LTEA) Assay for ATP-citrate lyase (ACLY) using HepaRG (AID 2283466)
# Details: mRNA level, 48 h; actives raise or lower the signal
# Method: LTEA_HepaRG is a cell based, multiplexed-readout assay that uses HepaRG, a human liver cell line, with measurements taken at 48 hours after chemical dosing on a 96-well plate.LTEA_HepaRG_ACLY is one of 102 assay component(s) measured in the LTEA HepaRG cell culture assay. It is a marker of Steatosis.Data from the assay component LTEA_HepaRG_ACLY was analyzed into 1 endpoint. This assay endpoint, LTEA_HepaRG_ACLY, was analyzed with bidirectional fitting relative to DMSO as the negative control and baseline of activity. Using a type of inducible reporter, measures of mRNA induction for gain or loss-of-signal activity can be used to understand regulation of transcription factor activity. To generalize the intended target to other relatable targets, this assay endpoint is annotated to the lyase intended target family, where the subfamily is steatosis.
# A total of 1060 chemcials from the ToxCast library were tested in eight-point concentration-response experiments. Cell culture and cytotoxicity assays were conducted at Thermo Fisher Scientific's Custom Services facility (Madison, WI). A single lot of human HepaRG cells (Thermo Fisher Scientific, Frederick, MD) was used for the cell culture experiments. 96-well format collagen type I coated plates of human HepaRG cells were prepared using established methods. Briefly, cryopreserved HepaRG cells were thawed, plated at a density of approximately 100,000 cells/well in HepaRG Thaw, Plate, and General Purpose media (HPRG770, Thermo Fisher Scientific), and incubated for 48 hours. 0.5% DMSO was selected as vehicle control to balance the requisite need of DMSO in HepaRG cultures to maintain differentiation (for example, baseline metabolism, proportions of hepatocytes vs. cholangiocytes), while enabling further hepatic receptor pathway activation (for example, PXR and CAR) in response to chemical exposure. 48 hours after plating, the culture medium was replaced with HepaRG Serum-Free Incudtion Media. Cells were exposed to each test chemical in duplicate and maintained in CO2 incubators for another 48 hours. Chemical plates were thawed to room temperature and 200x concentrations of treatment groups were prepared. 8-point conentration-reponse curves were made with the highest exposure at 100 uM, followed by half-log dilutions, all in 0.5% DMSO. Each test plate contained variouse controls, induction positive controls (1mM phenobarbital), cytotoxicity positive controls ([…] aflatoxin B1), vehicle controls (0.5% DMSO), and total lysis controls (0.5% DMSO). Cell morphology images were taken using an Essen IncuCyte FLR automated microscope, with six 96-well plates imaged in about 24 minutes. Images were captured and exported and JPEG files. Spent culture media was transfered to black-well plates for the LDH assay, and remaining media was sorted at -80 C for later use. Cells were treated with RLT buffer and frozen until shipped for gene expression analysis. Total RNA was isolated from the cell suspension in 75 uL of Buffer RLT (Qiagen, Germantown, MD 20874) by Quintiles/Expression Analysis (Durham, NC) using a custom isolation procedure. Total RNA from each plate well was transferred to a preamplification plate. Fluidigm's 96.96 Dynamic ArrayTM (Fluidigm, Amsterdam, the Netherlands) technology was used for gene expression analyses by quantitative reverse transcription polymerase chain reaction (qRT-PCR, performed by Quintiles/Expression Analysis, Durham, NC)89. Standard TaqManTM Assays (Applied Biosystems/ThermoFisher Scientific, Foster City, CA) were used to assess the expression of 93 genes selected based on their selectivity and sensitivity to important hepatic receptors known to be modulated by environmental chemicals; importance in human hepatocyte functionality; and hepatotoxicity. […]
SMILES,outcome,AC50
CCON=C(CC)C1=C(O)CC(c2c(C)cc(C)cc2C)CC1=O (stereo not given),inactive,–
CCCCNC(=O)OCC#CI,inactive,–
CC(C)(C)c1ccc(CSc2cnn(C(C)(C)C)c(=O)c2Cl)cc1,–,1.72 µM (active)
Cc1cc(Cl)ccc1OCC(=O)O,inactive,–
CCCCOC(=O)c1ccccc1C(=O)OCCCC,inactive,–
Cc1c(F)c(F)c(COC(=O)C2C(/C=C(\Cl)C(F)(F)F)C2(C)C)c(F)c1F (stereo not given),inactive,–
CCCN(CCC)c1c([N+](=O)[O-])cc(S(N)(=O)=O)cc1[N+](=O)[O-],inactive,94.3 µM (active)
N#CC(CCc1ccc(Cl)cc1)(Cn1cncn1)c1ccccc1 (stereo not given),–,12.9 µM (active)
CCNc1nc(Cl)nc(NC(C)C)n1,inactive,–
COP(N)(=O)SC (stereo not given),inactive,–
N#Cc1cc(Br)c(O)c(Br)c1,–,23.5 µM (active)
CON(C)C(=O)Nc1ccc(Cl)c(Cl)c1,inactive,–
C=CCC1=C(C)C(OC(=O)C2C(C=C(C)C)C2(C)C)CC1=O (stereo not given),inactive,–
CS/C(C)=N/OC(=O)N(C)SN(C)C(=O)O/N=C(\C)SC,inactive,–
CC(C)C1(C)N=C(c2nc3ccccc3cc2C(=O)O)NC1=O (stereo not given),inactive,–
CCCCNC(=O)n1c(NC(=O)OC)nc2ccccc21,inactive,–
COC(=O)c1ccccc1C(=O)OC,inactive,–
C#CCOS(=O)OC1CCCCC1Oc1ccc(C(C)(C)C)cc1 (stereo not given),–,35 µM (active)
CNC(=O)ON=CC(C)(C)SC,inactive,–
O=C(O)COc1nc(Cl)c(Cl)cc1Cl,inactive,–

SMILES,outcome,AC50
COC(=O)C=C(C)OP(=O)(OC)OC,inactive,–
COP(=S)(OC)Oc1nc(Cl)c(Cl)cc1Cl,inactive,–
CC(C)Oc1cc(-n2nc(C(C)(C)C)oc2=O)c(Cl)cc1Cl,–,77.4 µM (active)
Fc1ccc(Oc2ccnc3cc(Cl)cc(Cl)c23)cc1,inactive,–
COc1ccc(C(c2ccc(OC)cc2)C(Cl)(Cl)Cl)cc1,inactive,–
CCc1nn(C)c(C(=O)NCc2ccc(C(C)(C)C)cc2)c1Cl,–,0.502 µM (active)
O=C(Nc1ccccc1)Nc1ccnc(Cl)c1,–,80.4 µM (active)
COC(=O)N(OC)c1ccccc1COc1ccn(-c2ccc(Cl)cc2)n1,inactive,–
Cc1ccc(-c2c(Cl)nc(C#N)n2S(=O)(=O)N(C)C)cc1,–,50 µM (active)
CCOC(=O)CC(SP(=S)(OC)OC)C(=O)OCC (stereo not given),inactive,–
COc1cnc(OC)n2nc(NS(=O)(=O)c3c(OCC(F)F)cccc3C(F)(F)F)nc12,inactive,–
C=CCC1=C(C)[C@@H](OC(=O)[C@@H]2[C@@H](C=C(C)C)C2(C)C)CC1=O,inactive,–
CCOC(=O)C(Cl)Cc1cc(-n2nc(C)n(C(F)F)c2=O)c(F)cc1Cl (stereo not given),inactive,–
CC(Oc1ccc(Cl)cc1Cl)C(=O)O (stereo not given),–,50 µM (active)
CN(C)C(=S)SSC(=S)N(C)C,inactive,–
OC(c1ccc(Cl)cc1)(c1cncnc1)c1ccccc1Cl (stereo not given),–,12.6 µM (active)
CCNc1nc(Cl)nc(NCC)n1,inactive,–
CC1=C(C(=O)Nc2ccccc2)SCCO1,inactive,–
CC1COC(Cn2cncn2)(c2ccc(Oc3ccc(Cl)cc3)cc2Cl)O1 (stereo not given),–,86.7 µM (active)
